This passage reports growth results from PubChem BioAssay (NCI).

Molecules are shown by their SMILES. This is part of a sample that, as a whole, favours compounds with a hit. Of some 83,000 tested, about 20% had one in any assay.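 In brief: 96-well plates, 48 h treatment, single concentration, percent growth endpoint.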 Calls of active or inactive are those of the source. The calls were made as follows: active = growth percent below 10; inactive = the rest.

The first assay has as its system COLO 205 colon. In words: NCI-60 one-dose screen, 48 h (100 = growth as untreated, 0 = no growth, -100 = all killed). Particulars: 10 µM unless noted.
As for `Nc1ccccc1-c1ccc(-c2ccc(Cl)cc2)c2c1[nH]c1ccccc12`, the growth was 78.5% (inactive).
Same read-out and setting: the figure for `OC(CNC1CCCCC1)Cn1c2ccc(I)cc2c2cc(I)ccc21` (stereo not drawn) is 104% (inactive); for `COc1cc(C(=O)NN=C2c3ccccc3-c3ccccc32)cc(OC)c1OC` it is 2.88% (active); for `C=C(C)CCC(C)N1CCC(N2CCC(C(=O)NCCc3ccccc3)CC2)CC1` (stereo not drawn) it is 25.4% (inactive).
Turning to `C#CCn1cc(C=C2C(=O)N(C)C(=O)N(C)C2=O)c2cc(Cl)ccc21`, the growth is 122% (inactive).
Same read-out and setting: the figure for `O=C(Nc1ccc(C23CC4CC(CC(c5ccccc5)(C4)C2)C3)cc1)c1cccs1` is 91.4% (inactive).
Same read-out and setting: the figure for `O=C(Cc1ccccc1)NC(c1ccc(Cl)cc1)c1c(O)ccc2ccccc12` (stereo not drawn) is -38.6% (active); for `COc1ccc(CSc2nnc(SCC(=O)Nc3ccc(Cl)cc3)s2)cc1` it is 56.1% (inactive).
On the same count and under the same terms, the figure for `O=C(COc1cc(O)c2c(=O)cc(-c3ccccc3)oc2c1)Nc1ccccc1C(F)(F)F` is 60.1% (inactive); for `Cc1cc(OC(=O)c2ccc([N+](=O)[O-])cc2)nc2[nH]c(=O)sc12` it is 116% (inactive); for `O=c1oc2ccc(F)cc2c(=O)n1-c1ccc(I)cc1F` it is 53.9% (inactive).
`O=Cc1c(OCc2cnnn2CC(=O)Nc2ccc(Br)cc2)ccc2ccccc12`: the growth is 106% (inactive).
Still for that read-out and setting: the figure for `COc1ccc2[nH]c(O)c(N=NC(=O)c3oc4ccccc4c3C)c2c1` is 22.8% (inactive); for `Cc1cc(Nc2ccc(OCc3ccccc3)cc2)nc2cc(O)ccc12` it is 21.9% (inactive); for `O=C(COc1cc(O)c2c(=O)cc(-c3ccccc3)oc2c1)Nc1ccccc1` it is 108% (inactive).
Same read-out and setting: the figure for `O=C(Nc1ccc(-c2nc3ccc(NC(=O)c4ccc(Cl)cc4)cc3[nH]2)cc1)c1ccc(Cl)cc1` is -74.3% (active).
Same read-out and setting: the figure for `O=C1c2cc(Br)ccc2Oc2cc([N+](=O)[O-])ccc2N1c1ccc(I)cc1F` is 123% (inactive).
On to `Cc1ccc2nc(NC(=O)CSC(=S)N3CCN(c4ccccc4)CC3)sc2c1`, for which the growth is 116% (inactive).
Consider `CCCCCCC(O)(c1ccc(F)cc1)C(CN1CCOCC1)c1ccccc1` (stereo not drawn), for which the growth was -21.7% (active).
The same measure, in the same setting: the figure for `COc1ccc(CCN2CCC(CN(C)Cc3cnn(-c4ccccc4)c3)CC2)cc1` is 30.1% (inactive).
The same measure, in the same setting: the figure for `NC(=O)CSc1nc(-c2ccc(F)cc2)cc(-c2ccco2)n1` is 111% (inactive); for `CCCSC1=NC2C(N(CC)C(=O)N2CC)N1/N=C/C=C/c1ccccc1[N+](=O)[O-]` (stereo not drawn) it is 0.744% (active); for `O=c1oc2ccc(Cl)cc2c(=O)n1-c1ccc(I)cc1F` it is 53% (inactive).
The same measure, in the same setting: the figure for `COc1ccc(C2NCCc3c2[nH]c2ccccc32)cc1CN1CCN(c2ccc(F)cc2)CC1` (stereo not drawn) is 47.6% (inactive); for `Cc1sc2ncnc(Sc3nc4ccccc4[nH]3)c2c1C` it is -74.6% (active); for `FC(F)(F)c1cccc(CNC2CCN(CCc3ccccc3)CC2)c1` it is 76.2% (inactive).
As for `O=C(Nc1ccc(I)cc1F)c1cc(Br)ccc1O`, the growth was 46.9% (inactive).
As to `Cc1ccc2[nH]c(=O)cc(-n3nncc3Cn3c4ccccc4c4ccccc43)c2c1`, the growth is 116% (inactive).
Same read-out and setting: the figure for `CC(=O)n1cc(-c2c[nH]c3ccccc23)c(-c2ccc(Cl)cc2)n1` is 92.4% (inactive); for `CC[C@H](C)[C@@H](C(=O)OC)n1cc(CNC(=O)[C@@H](Cc2ccccc2)NC(=O)OCc2ccccc2)nn1` it is 122% (inactive); for `O=C(Nc1ccc(I)cc1F)c1cc(Cl)ccc1O` it is 42.8% (inactive).
As for `NNC(=O)CNC(=O)Nc1n[nH]c(=S)s1`, the growth was 107% (inactive).
On the same count and under the same terms, the figure for `COc1ccc(Nc2cc(C)nc(NCc3ccccc3)n2)cc1` is 3.51% (active); for `O=C(Nc1ccc(N2CCNCC2)cn1)c1[nH]ncc1Nc1ncnc2sc3c(c12)CCC3` it is 22.8% (inactive).
Still for that read-out and setting: the figure for `COc1c(B(O)O)cccc1-c1nc2ccc3[nH]ncc3c2c2c1C1CCC2C1` (stereo not drawn) is 50.4% (inactive); for `COC(=O)c1cc2c(n1Cc1ccccc1)-c1oncc1CCC2` it is 55% (inactive).
Still for that read-out and setting: the figure for `O=C(Nc1ccc(N2CCNCC2)cc1)c1[nH]ncc1Nc1cc(C2CC2)ncn1` is 24% (inactive); for `CC(C)CCNCC(O)Cn1c2ccccc2c2ccccc21` (stereo not drawn) it is 2.79% (active).
Regarding `COc1cc(/C=C2\CN(C)C/C(=C\c3cc(CN4CCOCC4)c(O)c(OC)c3)C2=O)cc(CN2CCOCC2)c1O`, the growth is 45.2% (inactive).

For another assay, the system named is DU-145 prostate. Described as above. Particulars: 10 µM unless noted.
As to `Nc1ccccc1-c1ccc(-c2ccc(Cl)cc2)c2c1[nH]c1ccccc12`, the growth was 75.9% (inactive).
The same measure, in the same setting: the figure for `OC(CNC1CCCCC1)Cn1c2ccc(I)cc2c2cc(I)ccc21` (stereo not drawn) is 101% (inactive); for `COc1cc(C(=O)NN=C2c3ccccc3-c3ccccc32)cc(OC)c1OC` it is 49.7% (inactive); for `C=C(C)CCC(C)N1CCC(N2CCC(C(=O)NCCc3ccccc3)CC2)CC1` (stereo not drawn) it is 62.2% (inactive).
For the compound `C#CCn1cc(C=C2C(=O)N(C)C(=O)N(C)C2=O)c2cc(Cl)ccc21`, the growth is 112% (inactive).
The same measure, in the same setting: the figure for `O=C(Nc1ccc(C23CC4CC(CC(c5ccccc5)(C4)C2)C3)cc1)c1cccs1` is 84.7% (inactive).
On the same count and under the same terms, the figure for `O=C(Cc1ccccc1)NC(c1ccc(Cl)cc1)c1c(O)ccc2ccccc12` (stereo not drawn) is 33.6% (inactive).
Consider `COc1ccc(CSc2nnc(SCC(=O)Nc3ccc(Cl)cc3)s2)cc1`, for which the growth was 65.2% (inactive).
Still for that read-out and setting: the figure for `O=C(COc1cc(O)c2c(=O)cc(-c3ccccc3)oc2c1)Nc1ccccc1C(F)(F)F` is 52.7% (inactive); for `Cc1cc(OC(=O)c2ccc([N+](=O)[O-])cc2)nc2[nH]c(=O)sc12` it is 111% (inactive).
Same read-out and setting: the figure for `O=c1oc2ccc(F)cc2c(=O)n1-c1ccc(I)cc1F` is 14.8% (inactive); for `O=Cc1c(OCc2cnnn2CC(=O)Nc2ccc(Br)cc2)ccc2ccccc12` it is 96.9% (inactive); for `COc1ccc2[nH]c(O)c(N=NC(=O)c3oc4ccccc4c3C)c2c1` it is 17.6% (inactive).
On the same count and under the same terms, the figure for `Cc1cc(Nc2ccc(OCc3ccccc3)cc2)nc2cc(O)ccc12` is 86.4% (inactive); for `O=C(COc1cc(O)c2c(=O)cc(-c3ccccc3)oc2c1)Nc1ccccc1` it is 81.5% (inactive); for `O=C(Nc1ccc(-c2nc3ccc(NC(=O)c4ccc(Cl)cc4)cc3[nH]2)cc1)c1ccc(Cl)cc1` it is 44.1% (inactive).
Take `O=C1c2cc(Br)ccc2Oc2cc([N+](=O)[O-])ccc2N1c1ccc(I)cc1F`: the growth is 105% (inactive).
Consider `Cc1ccc2nc(NC(=O)CSC(=S)N3CCN(c4ccccc4)CC3)sc2c1`, for which the growth was 112% (inactive).
Still for that read-out and setting: the figure for `CCCCCCC(O)(c1ccc(F)cc1)C(CN1CCOCC1)c1ccccc1` (stereo not drawn) is 51.7% (inactive); for `COc1ccc(CCN2CCC(CN(C)Cc3cnn(-c4ccccc4)c3)CC2)cc1` it is 28.6% (inactive); for `NC(=O)CSc1nc(-c2ccc(F)cc2)cc(-c2ccco2)n1` it is 111% (inactive).
Same read-out and setting: the figure for `CCCSC1=NC2C(N(CC)C(=O)N2CC)N1/N=C/C=C/c1ccccc1[N+](=O)[O-]` (stereo not drawn) is 19.8% (inactive); for `O=c1oc2ccc(Cl)cc2c(=O)n1-c1ccc(I)cc1F` it is 15.6% (inactive); for `COc1ccc(C2NCCc3c2[nH]c2ccccc32)cc1CN1CCN(c2ccc(F)cc2)CC1` (stereo not drawn) it is 78.5% (inactive).
`Cc1sc2ncnc(Sc3nc4ccccc4[nH]3)c2c1C`: the growth was -83.2% (active).
`FC(F)(F)c1cccc(CNC2CCN(CCc3ccccc3)CC2)c1`: the growth is 59.1% (inactive).
The same measure, in the same setting: the figure for `O=C(Nc1ccc(I)cc1F)c1cc(Br)ccc1O` is 14.2% (inactive).
The same measure, in the same setting: the figure for `Cc1ccc2[nH]c(=O)cc(-n3nncc3Cn3c4ccccc4c4ccccc43)c2c1` is 102% (inactive).
As to `CC(=O)n1cc(-c2c[nH]c3ccccc23)c(-c2ccc(Cl)cc2)n1`, the growth is 96.3% (inactive).
Same read-out and setting: the figure for `CC[C@H](C)[C@@H](C(=O)OC)n1cc(CNC(=O)[C@@H](Cc2ccccc2)NC(=O)OCc2ccccc2)nn1` is 104% (inactive); for `O=C(Nc1ccc(I)cc1F)c1cc(Cl)ccc1O` it is 13.8% (inactive).
Same read-out and setting: the figure for `NNC(=O)CNC(=O)Nc1n[nH]c(=S)s1` is 107% (inactive).
Same read-out and setting: the figure for `COc1ccc(Nc2cc(C)nc(NCc3ccccc3)n2)cc1` is 45.4% (inactive).
In the case of `O=C(Nc1ccc(N2CCNCC2)cn1)c1[nH]ncc1Nc1ncnc2sc3c(c12)CCC3`, the growth was -52.1% (active).
For `COc1c(B(O)O)cccc1-c1nc2ccc3[nH]ncc3c2c2c1C1CCC2C1` (stereo not drawn), the growth is 72.3% (inactive).
Still for that read-out and setting: the figure for `COC(=O)c1cc2c(n1Cc1ccccc1)-c1oncc1CCC2` is 102% (inactive); for `O=C(Nc1ccc(N2CCNCC2)cc1)c1[nH]ncc1Nc1cc(C2CC2)ncn1` it is 70.6% (inactive); for `CC(C)CCNCC(O)Cn1c2ccccc2c2ccccc21` (stereo not drawn) it is 9.71% (active).
With `COc1cc(/C=C2\CN(C)C/C(=C\c3cc(CN4CCOCC4)c(O)c(OC)c3)C2=O)cc(CN2CCOCC2)c1O`, the growth is 28.5% (inactive).
